Results as given in PubChem BioAssay (NCI).
About 83,000 compounds went through this panel and 20% of them were active in at least one assay; those are over-represented in the sample as a whole.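 Negative percent growth values reflect cell death: -40 means 40% of the cells present at the start died, and -100 means all died.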 Unmarked numbers belong to inactive results. Activity calls are given as the source filed them. Rule for the calls: active = growth percent below 10; inactive = the rest.

These molecules were tested on HL-60(TB) leukemia (assay: NCI-60 one-dose screen, 48 h (100 = growth as untreated, 0 = no growth, -100 = all killed)). Conditions: 10 µM unless noted.

SMILES	growth
c1ccc2c(c1)nc(-n1ccnc1)c1nc3ccccc3n12	101%
OCc1cccc(F)c1	107%
CCCCS(=O)(=O)Oc1ccc(-c2nc(C)c(C(=O)OCC)s2)cc1C=O	37.7%
COc1ccc2c(c1)C(=O)/C(=C/c1ncc([N+](=O)[O-])n1C)O2	-7.47% (active)
COc1cc2nc(Cl)nc(Nc3cccc(C(=O)/C=C/c4ccccc4)c3)c2cc1OC	70.1%
CS(=O)(=O)c1cccnn1	108%
COc1ccc(-c2cc3c(nn2)-c2ccccc2C3=O)cc1	57.4%
Cc1ccc(-c2c(-c3ccccc3)c(=O)oc3ccc(C)cc23)cc1	87%
Cc1nc(Nc2cccnc2)sc1C(=O)/C=C/c1ccc(Cl)cc1	-4.8% (active)
C#CCOC(=O)C(N)CS (stereo not given)	120%
CN1C(=O)CNC(=O)[C@H](NC(=O)c2nc3ccccc3cc2O)CSSC[C@H]1C(=O)NCCc1nc2ccccc2cc1O	-36.8% (active)
CC1=NN(c2ccc(S(=O)(=O)O)cc2)C(=O)C1N=Nc1ccc(-c2ccc(N=Nc3ccc(OS(=O)(=O)c4ccc(C)cc4)cc3)c(S(=O)(=O)O)c2)cc1 (stereo not given)	108%
CCOC(=O)C1(C)CCCC1N (stereo not given)	98.5%
O=C(NCc1ccc(Cn2c(=O)sn(-c3ccccc3)c2=O)cc1)OCc1ccc2c(Br)cc(Br)c(O)c2n1	-41.3% (active)
CSc1ccc(-c2cc(-c3ccc(NC(=O)CCCN4CCCC4)cc3)nc(-c3ccc(NC(=O)CCCN4CCCC4)cc3)c2)cc1	60.8%
